Measured values as given in PubChem BioAssay AID1159580 (chemical genetic matrix, 2015).
Screen size: about 5,500 compounds; about 2,000 (36%) were called active. Roughly 18% stayed inconclusive and do not appear here. Cut-off read from the data, not from the text of the source: active = normalized growth mostly below about 0.91 (no sharp cut-off); inconclusive = no clear call, values can overlap the other calls; inactive = mostly above about 0.92. The list shows a part of the results.

Experiment: chemical genetic growth profiling, strain panel (AID 1159580);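 note: tested at 20 µM; growth read once vehicle control cultures reached saturation at 30 °C; 1 = growth at the plate median or of vehicle wells; lower values mean less growth of the strain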
Conditions: S. cerevisiae deletion strains, growth OD

Measured: normalized growth

NCCS(=O)(=O)O
inactive: locus YAL021C, strain ccr4, stronger effect = lower value 0.965 | locus YAL026C, strain drs2, stronger effect = lower value 0.978 | locus YAL030W, strain snc1, stronger effect = lower value 0.981 | locus YAL040C, strain CLN3, stronger effect = lower value 1 | locus YBL061C, strain skt5, stronger effect = lower value 0.984 | locus YBR009C, strain hhf1, stronger effect = lower value 0.981 | locus YBR023C, strain chs3, stronger effect = lower value 0.982 | locus YBR171W, strain sec66, stronger effect = lower value 0.97 | locus YBR231C, strain swc5, stronger effect = lower value 0.983 | locus YBR279W, strain paf1, stronger effect = lower value 0.985 | locus YCL011C, strain gbp2, stronger effect = lower value 0.965 | locus YCL016C, strain dcc1, stronger effect = lower value 0.984 | locus YCL061C, strain MRC1 (second series), stronger effect = lower value 1 | locus YCL061C, strain MRC1, stronger effect = lower value 0.98 | locus YCL069W, strain vba3, stronger effect = lower value 0.976 | locus YCR088W, strain abp1, stronger effect = lower value 0.978 | locus YDL005C, strain med2, stronger effect = lower value 0.984 | locus YDL040C, strain nat1, stronger effect = lower value 0.986 | locus YDR001C, strain nth1, stronger effect = lower value 0.983 | locus YDR069C, strain doa4, stronger effect = lower value 0.98 | locus YDR137W, strain rgp1, stronger effect = lower value 0.971 | locus YDR150W, strain NUM1, stronger effect = lower value 1.01 | locus YDR159W, strain sac3, stronger effect = lower value 0.952 | locus YDR195W, strain ref2 0.924 | locus YDR297W, strain sur2, stronger effect = lower value 0.979 | locus YDR334W, strain swr1, stronger effect = lower value 0.948 | locus YDR335W, strain msn5, stronger effect = lower value 0.969 | locus YDR363W, strain ESC2, stronger effect = lower value 1 | locus YDR392W, strain spt3, stronger effect = lower value 0.977 | locus YEL003W, strain gim4, stronger effect = lower value 0.975 | locus YEL037C, strain rad23, stronger effect = lower value 0.975 | locus YEL061C, strain CIN8 (second series), stronger effect = lower value 0.97 | locus YER002W, strain NOP16, stronger effect = lower value 0.984 | locus YER015W, strain faa2, stronger effect = lower value 0.971 | locus YER016W, strain bim1, stronger effect = lower value 0.975 | locus YER111C, strain swi4, stronger effect = lower value 0.967 | locus YER155C, strain BEM2 (second series), stronger effect = lower value 0.978 | locus YFR010W, strain ubp6, stronger effect = lower value 0.959 | locus YGL167C, strain pmr1, stronger effect = lower value 0.977 | locus YGL173C, strain kem1, stronger effect = lower value 0.971 | locus YGL227W, strain vid30, stronger effect = lower value 0.984 | locus YGL240W, strain doc1, stronger effect = lower value 0.961 | locus YGL253W, strain hxk2, stronger effect = lower value 0.986 | locus YHR013C, strain ard1, stronger effect = lower value 0.968 | locus YHR027C, strain rpn1, stronger effect = lower value 0.967 | locus YHR030C, strain SLT2, stronger effect = lower value 0.943 | locus YHR079C, strain IRE1, stronger effect = lower value 0.966 | locus YHR142W, strain chs7, stronger effect = lower value 0.964 | locus YJL092W, strain hpr5, stronger effect = lower value 0.963 | locus YJL095W, strain BCK1 (second series), stronger effect = lower value 0.972 | locus YJL095W, strain BCK1, stronger effect = lower value 0.998 | locus YJL115W, strain asf1, stronger effect = lower value 0.958 | locus YJL129C, strain trk1, stronger effect = lower value 0.961 | locus YJL154C, strain vps35, stronger effect = lower value 0.974 | locus YJL164C, strain tpk1, stronger effect = lower value 0.986 | locus YJL166W, strain qcr8, stronger effect = lower value 0.986 | locus YJL187C, strain SWE1, stronger effect = lower value 0.982 | locus YJR066W, strain TOR1, stronger effect = lower value 0.92 | locus YJR075W, strain HOC1, stronger effect = lower value 0.999 | locus YKL160W, strain elf1, stronger effect = lower value 0.983 | locus YKR026C, strain gcn3, stronger effect = lower value 0.967 | locus YKR091W, strain srl3, stronger effect = lower value 0.979 | locus YLL001W, strain dnm1, stronger effect = lower value 0.97 | locus YLL026W, stronger effect = lower value 0.982 | locus YLL041C, strain sdh2, stronger effect = lower value 0.971 | locus YLR027C, strain aat2, stronger effect = lower value 0.981 | locus YLR113W, strain HOG1, stronger effect = lower value 1.02 | locus YLR221C, strain rsa3, stronger effect = lower value 0.982 | locus YLR258W, strain gsy2, stronger effect = lower value 0.987 | locus YLR262C, strain YPT6 (second series), stronger effect = lower value 0.99 | locus YLR320W, strain mms22, stronger effect = lower value 0.972 | locus YLR342W, strain FKS1, stronger effect = lower value 0.985 | locus YLR357W, strain rsc2, stronger effect = lower value 0.972 | locus YLR370C, strain arc18, stronger effect = lower value 0.981 | locus YLR384C, strain iki3, stronger effect = lower value 0.977 | locus YML120C, strain ndi1, stronger effect = lower value 0.963 | locus YMR058W, strain fet3, stronger effect = lower value 0.97 | locus YMR125W, strain sto1, stronger effect = lower value 0.954 | locus YMR129W, stronger effect = lower value 0.978 | locus YMR205C, strain PFK2, stronger effect = lower value 1 | locus YMR231W, strain pep5, stronger effect = lower value 0.985 | locus YMR307W, strain GAS1, stronger effect = lower value 1 | locus YNL071W, strain lat1, stronger effect = lower value 0.981 | locus YNL128W, strain TEP1, stronger effect = lower value 1 | locus YNL153C, strain GIM3, stronger effect = lower value 1.04 | locus YNL175C, strain NOP13, stronger effect = lower value 1.01 | locus YNL183C, strain NPR1, stronger effect = lower value 0.939 | locus YNL197C, strain WHI3, stronger effect = lower value 0.993 | locus YNL209W, strain ssb2, stronger effect = lower value 0.973 | locus YNL224C, strain SQS1, stronger effect = lower value 1 | locus YNL248C, strain rpa49, stronger effect = lower value 0.944 | locus YNL322C, strain KRE1 (second series), stronger effect = lower value 0.971 | locus YNR049C, strain mso1, stronger effect = lower value 0.975 | locus YOR001W, strain rrp6, stronger effect = lower value 0.957 | locus YOR070C, strain gyp1, stronger effect = lower value 0.992 | locus YOR080W, strain dia2, stronger effect = lower value 0.978 | locus YOR083W, strain WHI5 (second series), stronger effect = lower value 1.03 | locus YOR083W, strain WHI5, stronger effect = lower value 0.976 | locus YOR106W, strain vam3, stronger effect = lower value 0.97 | locus YOR231W, strain MKK1, stronger effect = lower value 0.954 | locus YOR265W, strain rbl2, stronger effect = lower value 0.976 | locus YOR270C, strain vph1, stronger effect = lower value 0.949 | locus YOR290C, strain snf2, stronger effect = lower value 0.999 | locus YPL051W, strain arl3, stronger effect = lower value 0.99 | locus YPL055C, strain LGE1, stronger effect = lower value 1 | locus YPL078C, strain atp4, stronger effect = lower value 0.966 | locus YPL106C, strain sse1, stronger effect = lower value 0.947 | locus YPL240C, strain hsp82, stronger effect = lower value 0.994 | locus YPL241C, strain CIN2, stronger effect = lower value 1 | locus YPL256C, strain CLN2, stronger effect = lower value 0.957
